# Columns and labels:
# Assay in all cases: DAPPL (digital affinity profiling via proximity ligation, sequencing); 10 mM Tris-HCl pH 7.5, 50 mM NaCl, 1 mM DTT, 4% glycerol, room temperature, 30 min; GST-TFs on glutathione beads, 16-mer random dsDNA library, 0.1% formaldehyde crosslink after washing; high values mean tight binding
# Settings in all cases: protein: recombinant; tags: N-terminal GST; dsDNA, one strand shown
# ELK1 = molecular target: T1, ELK1 (Homo sapiens, UniProt P19419 1-428)
# T1 sequence: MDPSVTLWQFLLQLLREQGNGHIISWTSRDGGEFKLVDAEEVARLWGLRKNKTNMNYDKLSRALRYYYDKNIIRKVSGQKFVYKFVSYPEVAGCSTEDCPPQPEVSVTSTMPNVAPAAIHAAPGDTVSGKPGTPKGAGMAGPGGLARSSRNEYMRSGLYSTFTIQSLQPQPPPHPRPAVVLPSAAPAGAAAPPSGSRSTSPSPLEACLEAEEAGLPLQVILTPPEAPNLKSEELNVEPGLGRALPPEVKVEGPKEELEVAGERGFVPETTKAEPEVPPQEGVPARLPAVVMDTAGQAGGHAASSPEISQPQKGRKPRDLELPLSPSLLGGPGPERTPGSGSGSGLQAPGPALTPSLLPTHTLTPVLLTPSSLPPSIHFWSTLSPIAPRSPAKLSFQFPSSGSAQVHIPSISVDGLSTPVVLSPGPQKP
# How it was run: (§1)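 A tag-only sample was pooled with DNA-barcoded human transcription factors that had been expressed in yeast as GST fusions and captured on glutathione beads. The pools were incubated for 30 min at room temperature with 200 nmole of a random double-stranded 16-mer DNA library in Tris/NaCl/DTT/glycerol buffer, then washed, crosslinked with 0.1% formaldehyde, proximity-ligated (BsaI/T4 ligase, 1 h, 37 °C), PCR-amplified and sequenced on an Illumina NextSeq500. Binding signal is each hexamer's read frequency for a factor divided by its frequency for the tag-only sample.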
# ERG = molecular target: T2, ERG (Homo sapiens, UniProt P11308 1-479)
# T2 sequence: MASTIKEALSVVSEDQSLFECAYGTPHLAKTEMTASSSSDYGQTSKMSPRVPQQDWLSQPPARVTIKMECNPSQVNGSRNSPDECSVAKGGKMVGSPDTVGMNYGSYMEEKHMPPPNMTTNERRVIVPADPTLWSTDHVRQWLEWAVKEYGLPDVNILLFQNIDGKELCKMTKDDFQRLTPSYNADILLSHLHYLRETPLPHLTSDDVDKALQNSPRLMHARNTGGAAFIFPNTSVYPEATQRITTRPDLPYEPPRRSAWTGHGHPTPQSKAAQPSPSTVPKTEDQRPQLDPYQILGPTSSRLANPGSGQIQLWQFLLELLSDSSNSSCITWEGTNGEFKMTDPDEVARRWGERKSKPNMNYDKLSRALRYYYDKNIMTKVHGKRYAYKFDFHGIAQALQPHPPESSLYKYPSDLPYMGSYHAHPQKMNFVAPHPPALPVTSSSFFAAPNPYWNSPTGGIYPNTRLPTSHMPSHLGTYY
# How it was run: as §1
# ELF1 = ELF1 (Homo sapiens, UniProt P32519 1-619)
# ELF1, sequence (P32519 whole entry): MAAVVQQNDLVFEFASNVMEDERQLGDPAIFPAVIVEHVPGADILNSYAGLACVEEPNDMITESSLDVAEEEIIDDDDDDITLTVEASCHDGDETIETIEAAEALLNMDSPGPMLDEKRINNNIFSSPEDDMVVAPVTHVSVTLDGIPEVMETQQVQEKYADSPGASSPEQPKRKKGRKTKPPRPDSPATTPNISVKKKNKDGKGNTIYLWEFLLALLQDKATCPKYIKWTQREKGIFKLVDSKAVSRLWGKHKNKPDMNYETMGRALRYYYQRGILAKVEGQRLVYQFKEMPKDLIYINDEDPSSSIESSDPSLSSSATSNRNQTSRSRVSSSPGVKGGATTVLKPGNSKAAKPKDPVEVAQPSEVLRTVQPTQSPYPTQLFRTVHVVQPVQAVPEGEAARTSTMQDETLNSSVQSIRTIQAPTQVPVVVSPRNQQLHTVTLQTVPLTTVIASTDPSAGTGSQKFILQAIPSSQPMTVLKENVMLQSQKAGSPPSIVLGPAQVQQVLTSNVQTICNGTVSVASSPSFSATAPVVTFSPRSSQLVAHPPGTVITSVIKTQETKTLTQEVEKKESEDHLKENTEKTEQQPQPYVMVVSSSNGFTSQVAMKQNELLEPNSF
# How it was run: as §1
# SPIB = SPIB (Homo sapiens, UniProt Q01892 1-262)
# SPIB, sequence (Q01892 whole entry): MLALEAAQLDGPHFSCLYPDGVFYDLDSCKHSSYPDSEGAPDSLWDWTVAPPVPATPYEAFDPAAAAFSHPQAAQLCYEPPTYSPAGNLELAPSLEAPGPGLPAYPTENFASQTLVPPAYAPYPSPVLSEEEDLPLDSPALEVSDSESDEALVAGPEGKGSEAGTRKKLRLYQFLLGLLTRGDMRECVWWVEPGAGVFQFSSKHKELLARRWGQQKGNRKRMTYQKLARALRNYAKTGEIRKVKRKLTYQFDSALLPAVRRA
# How it was run: as §1
# ETV5 = ETV5 (Homo sapiens, UniProt P41161 1-510)
# ETV5, sequence (P41161 whole entry): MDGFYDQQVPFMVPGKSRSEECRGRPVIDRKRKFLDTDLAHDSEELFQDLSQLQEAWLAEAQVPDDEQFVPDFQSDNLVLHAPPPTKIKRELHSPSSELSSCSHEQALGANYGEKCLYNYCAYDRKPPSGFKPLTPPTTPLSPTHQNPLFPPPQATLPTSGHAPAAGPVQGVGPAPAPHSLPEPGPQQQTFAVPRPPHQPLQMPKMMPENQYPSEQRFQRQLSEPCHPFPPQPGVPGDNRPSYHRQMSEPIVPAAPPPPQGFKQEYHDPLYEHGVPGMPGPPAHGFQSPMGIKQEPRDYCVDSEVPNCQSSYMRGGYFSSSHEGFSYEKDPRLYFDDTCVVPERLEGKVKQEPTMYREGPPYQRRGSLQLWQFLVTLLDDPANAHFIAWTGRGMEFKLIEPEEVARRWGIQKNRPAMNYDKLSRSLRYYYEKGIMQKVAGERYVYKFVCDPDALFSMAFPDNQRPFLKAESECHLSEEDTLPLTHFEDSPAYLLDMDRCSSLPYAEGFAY
# How it was run: as §1
# ELK4 = molecular target: T3, ELK4 (Homo sapiens, UniProt P28324-2 1-405)
# T3 sequence: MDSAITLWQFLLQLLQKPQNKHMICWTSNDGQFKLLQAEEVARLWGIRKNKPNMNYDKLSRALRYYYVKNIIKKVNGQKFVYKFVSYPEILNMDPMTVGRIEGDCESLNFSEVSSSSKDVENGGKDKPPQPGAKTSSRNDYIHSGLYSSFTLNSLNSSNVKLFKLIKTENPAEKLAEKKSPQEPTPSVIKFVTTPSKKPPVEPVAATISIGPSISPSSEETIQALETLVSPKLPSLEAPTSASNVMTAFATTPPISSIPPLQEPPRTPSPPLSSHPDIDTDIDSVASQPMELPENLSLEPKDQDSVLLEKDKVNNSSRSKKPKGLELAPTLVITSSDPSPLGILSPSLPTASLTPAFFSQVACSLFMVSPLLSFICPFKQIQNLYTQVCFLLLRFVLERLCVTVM
# How it was run: as §1
# ETV1 = ETV1 (Homo sapiens, UniProt P50549 1-477)
# ETV1, sequence (P50549 whole entry): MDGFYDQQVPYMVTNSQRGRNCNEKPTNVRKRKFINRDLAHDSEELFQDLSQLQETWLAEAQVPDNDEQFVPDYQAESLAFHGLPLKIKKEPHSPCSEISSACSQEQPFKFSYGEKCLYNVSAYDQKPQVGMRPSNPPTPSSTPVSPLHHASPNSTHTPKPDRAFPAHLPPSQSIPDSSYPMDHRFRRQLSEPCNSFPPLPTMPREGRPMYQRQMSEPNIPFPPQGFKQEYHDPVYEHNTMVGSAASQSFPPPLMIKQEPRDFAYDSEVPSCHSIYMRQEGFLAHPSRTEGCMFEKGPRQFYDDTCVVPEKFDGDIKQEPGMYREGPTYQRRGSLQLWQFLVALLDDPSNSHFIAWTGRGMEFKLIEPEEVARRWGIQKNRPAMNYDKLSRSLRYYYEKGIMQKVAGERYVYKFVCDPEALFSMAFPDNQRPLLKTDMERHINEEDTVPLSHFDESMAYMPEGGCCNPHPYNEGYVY
# How it was run: as §1
# ERF = molecular target: T4, ERF (Homo sapiens, UniProt P50548 1-548)
# T4 sequence: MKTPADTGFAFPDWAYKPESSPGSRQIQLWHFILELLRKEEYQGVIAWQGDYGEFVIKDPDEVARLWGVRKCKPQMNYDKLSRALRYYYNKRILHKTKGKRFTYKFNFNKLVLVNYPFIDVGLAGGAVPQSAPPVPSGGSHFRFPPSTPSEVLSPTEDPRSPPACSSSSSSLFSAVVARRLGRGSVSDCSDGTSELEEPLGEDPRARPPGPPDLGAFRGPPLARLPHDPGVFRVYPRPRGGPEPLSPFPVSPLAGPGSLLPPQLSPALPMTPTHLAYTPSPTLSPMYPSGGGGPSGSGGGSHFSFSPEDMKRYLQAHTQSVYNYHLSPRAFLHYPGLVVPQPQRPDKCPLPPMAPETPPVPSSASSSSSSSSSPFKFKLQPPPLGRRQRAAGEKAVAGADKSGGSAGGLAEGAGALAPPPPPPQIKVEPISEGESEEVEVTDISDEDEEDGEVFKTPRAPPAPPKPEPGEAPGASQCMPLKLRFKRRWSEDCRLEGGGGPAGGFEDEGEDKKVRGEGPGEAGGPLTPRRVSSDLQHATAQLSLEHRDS
# How it was run: as §1
# ETV3L = molecular target: T5, ETV3L (Homo sapiens, UniProt Q6ZN32 1-361)
# T5 sequence: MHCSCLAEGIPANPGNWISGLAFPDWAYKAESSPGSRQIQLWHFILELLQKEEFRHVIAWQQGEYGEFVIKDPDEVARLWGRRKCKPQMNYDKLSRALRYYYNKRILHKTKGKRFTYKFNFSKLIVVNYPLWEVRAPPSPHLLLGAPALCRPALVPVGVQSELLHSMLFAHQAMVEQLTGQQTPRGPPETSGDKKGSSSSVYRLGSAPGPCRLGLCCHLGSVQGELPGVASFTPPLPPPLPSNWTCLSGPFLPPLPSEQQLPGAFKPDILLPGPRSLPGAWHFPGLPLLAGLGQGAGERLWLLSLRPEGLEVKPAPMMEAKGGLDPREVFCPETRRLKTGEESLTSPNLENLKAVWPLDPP
# How it was run: as §1
# ETV7 = molecular target: T6, ETV7 (Homo sapiens, UniProt Q9Y603 1-341)
# T6 sequence: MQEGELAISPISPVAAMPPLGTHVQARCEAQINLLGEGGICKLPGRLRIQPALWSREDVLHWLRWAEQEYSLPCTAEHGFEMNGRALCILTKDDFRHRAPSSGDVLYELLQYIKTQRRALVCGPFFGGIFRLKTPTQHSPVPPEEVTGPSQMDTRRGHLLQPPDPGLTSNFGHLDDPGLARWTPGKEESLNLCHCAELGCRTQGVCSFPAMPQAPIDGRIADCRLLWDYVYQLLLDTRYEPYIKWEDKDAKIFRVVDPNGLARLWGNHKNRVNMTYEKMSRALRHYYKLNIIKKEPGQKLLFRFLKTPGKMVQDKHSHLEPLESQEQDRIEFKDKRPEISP
# How it was run: as §1
# FEV = molecular target: T7, FEV (Homo sapiens, UniProt Q99581 1-238)
# T7 sequence: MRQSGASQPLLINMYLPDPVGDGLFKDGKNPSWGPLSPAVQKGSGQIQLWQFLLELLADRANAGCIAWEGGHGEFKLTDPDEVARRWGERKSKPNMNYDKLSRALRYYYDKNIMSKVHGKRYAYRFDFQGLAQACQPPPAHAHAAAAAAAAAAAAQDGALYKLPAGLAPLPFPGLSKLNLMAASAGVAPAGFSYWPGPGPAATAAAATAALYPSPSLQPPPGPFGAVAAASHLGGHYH
# How it was run: as §1
# ELF4 = ELF4 (Homo sapiens, UniProt Q99607 1-663)
# ELF4, sequence (Q99607 whole entry): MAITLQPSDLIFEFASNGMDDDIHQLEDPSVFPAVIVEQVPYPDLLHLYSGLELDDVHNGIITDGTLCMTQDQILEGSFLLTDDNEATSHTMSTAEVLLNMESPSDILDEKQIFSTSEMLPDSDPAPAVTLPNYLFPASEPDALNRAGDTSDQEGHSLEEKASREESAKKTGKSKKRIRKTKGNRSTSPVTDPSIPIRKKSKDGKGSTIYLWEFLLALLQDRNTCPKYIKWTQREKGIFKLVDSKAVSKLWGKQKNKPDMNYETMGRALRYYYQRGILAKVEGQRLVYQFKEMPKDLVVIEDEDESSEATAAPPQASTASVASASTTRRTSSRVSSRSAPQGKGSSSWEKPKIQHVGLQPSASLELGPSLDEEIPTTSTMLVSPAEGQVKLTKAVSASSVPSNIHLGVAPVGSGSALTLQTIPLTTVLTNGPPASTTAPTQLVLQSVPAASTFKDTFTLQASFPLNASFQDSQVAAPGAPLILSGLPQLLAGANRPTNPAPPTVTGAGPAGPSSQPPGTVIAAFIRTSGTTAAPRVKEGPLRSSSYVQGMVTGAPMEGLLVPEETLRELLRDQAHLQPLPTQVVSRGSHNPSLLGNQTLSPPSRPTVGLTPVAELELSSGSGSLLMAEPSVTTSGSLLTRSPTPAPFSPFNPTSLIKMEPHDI
# How it was run: as §1
# ETV2 = molecular target: T8, ETV2 (Homo sapiens, UniProt O00321 1-342)
# T8 sequence: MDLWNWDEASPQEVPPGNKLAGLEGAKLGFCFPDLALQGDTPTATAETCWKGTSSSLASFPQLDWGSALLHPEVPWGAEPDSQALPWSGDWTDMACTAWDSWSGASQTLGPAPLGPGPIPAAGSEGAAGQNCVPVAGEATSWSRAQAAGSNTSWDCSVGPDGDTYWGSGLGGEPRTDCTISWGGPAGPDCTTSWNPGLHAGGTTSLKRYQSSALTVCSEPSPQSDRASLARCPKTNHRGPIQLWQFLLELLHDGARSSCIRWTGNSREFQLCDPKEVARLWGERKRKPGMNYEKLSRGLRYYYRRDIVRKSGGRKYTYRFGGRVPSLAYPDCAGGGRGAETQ
# How it was run: as §1
# ELF3 = molecular target: T9, ELF3 (Homo sapiens, UniProt P78545 1-371)
# T9 sequence: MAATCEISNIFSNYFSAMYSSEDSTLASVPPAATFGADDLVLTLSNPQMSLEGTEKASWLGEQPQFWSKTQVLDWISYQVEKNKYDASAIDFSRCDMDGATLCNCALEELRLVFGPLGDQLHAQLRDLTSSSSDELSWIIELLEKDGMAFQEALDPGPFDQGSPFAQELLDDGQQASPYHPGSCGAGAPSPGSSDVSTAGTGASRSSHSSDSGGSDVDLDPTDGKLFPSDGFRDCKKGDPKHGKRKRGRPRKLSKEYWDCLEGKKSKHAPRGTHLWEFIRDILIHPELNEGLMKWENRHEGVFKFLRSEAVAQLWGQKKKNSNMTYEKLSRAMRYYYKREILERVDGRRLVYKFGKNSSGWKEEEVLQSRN
# How it was run: as §1
# ETV3 = molecular target: T10, ETV3 (Homo sapiens, UniProt P41162-2 1-143)
# T10 sequence: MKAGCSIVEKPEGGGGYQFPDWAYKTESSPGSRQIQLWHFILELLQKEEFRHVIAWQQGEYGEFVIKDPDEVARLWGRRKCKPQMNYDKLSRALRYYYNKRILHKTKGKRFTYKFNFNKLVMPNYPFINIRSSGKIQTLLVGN
# How it was run: as §1
Sequence,binding signal (ELK1),binding signal (ERG),binding signal (ELF1),binding signal (SPIB),binding signal (ETV5),binding signal (ELK4),binding signal (ETV1),binding signal (ERF),binding signal (ETV3L),binding signal (ETV7),binding signal (FEV),binding signal (ELF4),binding signal (ETV2),binding signal (ELF3),binding signal (ETV3)
GGTGGT,"1.03 fold enrichment (6-mer frequency, TF over GST control)","1.12 fold enrichment (6-mer frequency, TF over GST control)","1.01 fold enrichment (6-mer frequency, TF over GST control)","1.02 fold enrichment (6-mer frequency, TF over GST control)","1.04 fold enrichment (6-mer frequency, TF over GST control)","1.08 fold enrichment (6-mer frequency, TF over GST control)","1 fold enrichment (6-mer frequency, TF over GST control)","1.07 fold enrichment (6-mer frequency, TF over GST control)","1.05 fold enrichment (6-mer frequency, TF over GST control)","1 fold enrichment (6-mer frequency, TF over GST control)",–,–,–,–,–
GCACAC,–,–,"1.02 fold enrichment (6-mer frequency, TF over GST control)",–,"1.02 fold enrichment (6-mer frequency, TF over GST control)",–,"1 fold enrichment (6-mer frequency, TF over GST control)","1.12 fold enrichment (6-mer frequency, TF over GST control)","1.04 fold enrichment (6-mer frequency, TF over GST control)",–,"1.02 fold enrichment (6-mer frequency, TF over GST control)","1.05 fold enrichment (6-mer frequency, TF over GST control)","1.01 fold enrichment (6-mer frequency, TF over GST control)","1.03 fold enrichment (6-mer frequency, TF over GST control)","1.05 fold enrichment (6-mer frequency, TF over GST control)"
